Data from PubChem BioAssay (EPA / NIEHS).
Calls of active or inactive are those of the source. How the source made its calls: active means hit-call score of the fitted dose curve at least 0.9, where 1 is the maximum; inactive means score below 0.9.

Experiments:
[1] = ATG_CRE_CIS: Attagene CIS-FACTORIAL HepG2 Assay for human cAMP Responsive Element (CRE) binding protein 3 (AID 2282926); settings: HepG2 CRE cis-reporter, Attagene multiplexed mRNA; actives raise or lower the signal
Procedure, shortened: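 Assay format: transient reporter transfection of HepG2, 24 h treatment, total RNA isolation with DNase I step. Reporter abundance read by fluorescence after PCR and capillary separation; DMSO-normalised gain or loss fitting.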

[2] = target: CCAAT/enhancer-binding protein beta (Homo sapiens) (UniProt P17676); assay: ATG_C_EBP_CIS: Attagene CIS-FACTORIAL HepG2 Assay for human CCAAT/Enhancer Binding Protein (C/EBP) beta (AID 2282927); settings: HepG2 Attagene cis-factorial transcription factor reporter; actives raise or lower the signal
Sequence of CCAAT/enhancer-binding protein beta (Homo sapiens) (P17676 whole entry, looked up): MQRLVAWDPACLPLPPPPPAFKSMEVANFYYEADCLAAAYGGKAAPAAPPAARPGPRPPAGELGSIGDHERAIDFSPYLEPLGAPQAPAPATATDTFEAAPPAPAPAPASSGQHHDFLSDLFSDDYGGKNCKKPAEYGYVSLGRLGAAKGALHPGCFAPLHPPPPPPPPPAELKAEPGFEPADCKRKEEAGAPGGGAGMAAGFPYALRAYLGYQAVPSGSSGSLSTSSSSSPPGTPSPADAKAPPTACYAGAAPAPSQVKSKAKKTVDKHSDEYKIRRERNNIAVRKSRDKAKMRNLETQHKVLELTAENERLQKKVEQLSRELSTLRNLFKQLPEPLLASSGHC
Procedure, shortened: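 Transiently transfected HepG2 (MRTU library, endogenous TF-driven promoters); 24 h dosing; total RNA → oligo(dT) RT → PCR → 6-FAM primer extension → HpaI digest → CE; fit bidirectionally vs DMSO.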

[3] = ATG_CMV_CIS: Attagene CIS-FACTORIAL HepG2 Assay for human CMV (Internal Marker) (AID 2282928); settings: HepG2 CMV promoter reporter, transcription factor profiling; actives raise or lower the signal;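 further: endpoint acts as a background internal control marker rather than a target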
Procedure, shortened: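 Readout: fluorescent reporter cDNA fragments separated by capillary electrophoresis after RT-PCR and HpaI cut. Cells: HepG2 carrying transfected cis-promoter reporter constructs, dosed 24 h. Endpoint serves as background internal-marker control, fit bidirectionally versus DMSO.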

[4] = target: Aryl hydrocarbon receptor (Homo sapiens) (UniProt P35869); assay: ATG_Ahr_CIS: Attagene CIS-FACTORIAL HepG2 Assay for human Aryl Hydrocarbon Receptor (Ahr) (AID 2282930); settings: HepG2 AhR cis-factorial reporter transcription; actives raise or lower the signal
Sequence of Aryl hydrocarbon receptor (Homo sapiens) (P35869 whole entry, looked up): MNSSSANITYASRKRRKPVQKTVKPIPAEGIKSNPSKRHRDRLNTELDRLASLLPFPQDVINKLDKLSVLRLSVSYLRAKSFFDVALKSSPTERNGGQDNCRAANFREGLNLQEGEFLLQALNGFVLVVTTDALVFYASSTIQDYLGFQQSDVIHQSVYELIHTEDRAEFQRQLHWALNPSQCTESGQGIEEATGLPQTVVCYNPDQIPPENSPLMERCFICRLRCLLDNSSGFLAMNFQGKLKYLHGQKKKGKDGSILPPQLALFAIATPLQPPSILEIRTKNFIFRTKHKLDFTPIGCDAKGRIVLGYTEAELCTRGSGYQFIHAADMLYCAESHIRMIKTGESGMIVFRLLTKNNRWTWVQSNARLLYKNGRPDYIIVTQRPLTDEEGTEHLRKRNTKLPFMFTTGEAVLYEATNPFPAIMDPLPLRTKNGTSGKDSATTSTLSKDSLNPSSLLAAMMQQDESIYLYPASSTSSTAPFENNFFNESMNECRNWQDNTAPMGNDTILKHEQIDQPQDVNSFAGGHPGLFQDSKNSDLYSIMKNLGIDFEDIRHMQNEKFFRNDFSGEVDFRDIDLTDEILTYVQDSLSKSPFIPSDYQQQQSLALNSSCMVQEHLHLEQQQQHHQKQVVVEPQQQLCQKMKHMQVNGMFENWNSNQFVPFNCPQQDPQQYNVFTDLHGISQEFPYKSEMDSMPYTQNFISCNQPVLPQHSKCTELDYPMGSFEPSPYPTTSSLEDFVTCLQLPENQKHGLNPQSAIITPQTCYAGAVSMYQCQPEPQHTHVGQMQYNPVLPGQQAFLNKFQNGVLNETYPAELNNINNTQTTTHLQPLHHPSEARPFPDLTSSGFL
Procedure, shortened: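 Read-out: reporter mRNA quantified by RT-PCR with fluorescent primer extension and capillary electrophoresis. Human HepG2 liver cells carried transfected cis-promoter reporter units and were exposed to chemical for 24 h; gain or loss fitted relative to DMSO.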

[5] = ATG_AP_1_CIS: Attagene CIS-FACTORIAL HepG2 Assay for human Activator Protein 1 (AP-1) (AID 2282931); settings: HepG2 Attagene cis-factorial AP-1 reporter mRNA; actives raise or lower the signal
Procedure, shortened: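 Cis-regulated reporter units transiently expressed in HepG2 report endogenous transcription-factor activity. Signal: reporter mRNA at 24 h, via RT-PCR and fluorescent capillary electrophoresis. Endpoint derived by bidirectional fitting, DMSO as negative control.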

[6] = ATG_AP_2_CIS: Attagene CIS-FACTORIAL HepG2 Assay for human Activator Protein 2 (AP-2) (AID 2282932); settings: HepG2 AP-2 cis-reporter, Attagene transcription factor profiling; actives raise or lower the signal
Procedure, shortened: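 Read-out: fluorescent reporter mRNA via RT-PCR and capillary electrophoresis, 24 h post-dose in transiently transfected HepG2. Endogenous factors drive cis-promoter reporters; gain or loss of signal fitted bidirectionally against DMSO.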

[7] = ATG_BRE_CIS: Attagene CIS-FACTORIAL HepG2 Assay for human Bone Morphogenetic Protein (BMP) Response Element (BRE) (AID 2282933); settings: HepG2 BMP response element reporter, Attagene transcription factor profiling; actives raise or lower the signal
Procedure, shortened: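 Read-out: reporter mRNA induction quantified by RT-PCR and capillary electrophoresis after 24 h chemical exposure of transfected HepG2 cells. Endogenous factor activity on the BMP response element; gain or loss fitted against DMSO baseline.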

[8] = target: Retinoic acid receptor alpha (Homo sapiens) (UniProt P10276); assay: ATG_DR5_RAR_CIS: Attagene CIS-FACTORIAL HepG2 Assay for human Retinoic Acid Receptor Alpha (RARE), DR5 submotif (AID 2282934); settings: HepG2 Attagene cis-factorial RARE DR5 reporter, mRNA; actives raise or lower the signal;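 on AC50: reporter responds to endogenous RAR alpha beta and gamma in HepG2 not RARA alone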
Sequence of Retinoic acid receptor alpha (Homo sapiens) (P10276 whole entry, looked up): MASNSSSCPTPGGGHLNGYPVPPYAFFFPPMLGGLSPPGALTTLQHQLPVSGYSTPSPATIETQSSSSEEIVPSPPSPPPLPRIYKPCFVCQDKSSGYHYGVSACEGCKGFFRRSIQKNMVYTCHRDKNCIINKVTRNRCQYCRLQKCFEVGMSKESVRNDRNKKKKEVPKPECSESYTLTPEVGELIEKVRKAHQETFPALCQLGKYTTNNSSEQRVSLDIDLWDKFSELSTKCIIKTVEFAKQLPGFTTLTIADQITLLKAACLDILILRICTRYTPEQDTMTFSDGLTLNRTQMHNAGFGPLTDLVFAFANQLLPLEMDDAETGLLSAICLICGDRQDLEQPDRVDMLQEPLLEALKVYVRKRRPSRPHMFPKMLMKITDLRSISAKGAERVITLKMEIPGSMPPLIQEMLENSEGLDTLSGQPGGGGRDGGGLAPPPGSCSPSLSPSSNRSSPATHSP
Procedure, shortened: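 Read-out: DR5-driven reporter transcript measured by RT-PCR, 6-FAM primer extension, HpaI digest and capillary electrophoresis. Human HepG2 liver cells carry transiently transfected cis-element reporter constructs; dosing lasts 24 h. Gain or loss of signal fitted against DMSO baseline.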

[9] = target: Transcription factor E2F1 (Homo sapiens) (UniProt Q01094); assay: ATG_E2F_CIS: Attagene CIS-FACTORIAL HepG2 Assay for human E2F Transcription Factor 1 (AID 2282935); settings: HepG2 Attagene cis-reporter, E2F reporter RNA transcripts; actives raise or lower the signal
Sequence of Transcription factor E2F1 (Homo sapiens) (Q01094 whole entry, looked up): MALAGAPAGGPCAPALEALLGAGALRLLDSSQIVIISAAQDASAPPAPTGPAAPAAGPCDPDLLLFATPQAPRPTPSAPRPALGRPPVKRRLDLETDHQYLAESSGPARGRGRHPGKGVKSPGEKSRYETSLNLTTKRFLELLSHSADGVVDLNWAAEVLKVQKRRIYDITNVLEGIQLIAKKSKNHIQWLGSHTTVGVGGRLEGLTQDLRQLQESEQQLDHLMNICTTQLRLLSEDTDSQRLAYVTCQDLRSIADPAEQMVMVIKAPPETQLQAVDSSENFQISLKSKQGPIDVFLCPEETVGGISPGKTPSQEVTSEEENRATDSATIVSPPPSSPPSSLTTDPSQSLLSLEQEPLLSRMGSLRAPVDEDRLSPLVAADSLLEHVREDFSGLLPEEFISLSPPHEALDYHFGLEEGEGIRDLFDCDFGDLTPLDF
Procedure, shortened: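 Transient MRTU transfection of HepG2; 24 h compound exposure; RNA → oligo(dT) RT → PCR → FAM label → HpaI cut → CE fluorescence. Gain/loss of signal fit against DMSO.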

[10] = ATG_M_61_CIS: Attagene CIS-FACTORIAL HepG2 Assay for M61 Transcription Factor (Internal Marker) (AID 2282937); settings: HepG2 Attagene CIS-FACTORIAL M61 internal marker reporter; actives raise or lower the signal
Procedure, shortened: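 Background-control endpoint: HepG2 cells with cis-regulated reporter constructs, 24 h exposure, reporter mRNA detected via fluorescent primer extension and capillary electrophoresis; values from bidirectional fitting with DMSO baseline.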

[11] = ATG_EGR_CIS: Attagene CIS-FACTORIAL HepG2 Assay for human Early Growth Response 1 (EGR1) (AID 2282938); settings: HepG2 Attagene CIS-FACTORIAL EGR reporter mRNA; actives raise or lower the signal
Procedure, shortened: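 Endpoint derived by bidirectional fitting versus DMSO vehicle. Method: cis-promoter reporter units transfected into HepG2, 24 h dosing, RNA isolation, RT-PCR with 6-FAM primer extension and HpaI digestion, then capillary electrophoresis fluorescence detection.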

[12] = ATG_M_19_CIS: Attagene CIS-FACTORIAL HepG2 Assay for M19 Transcription Factor (Internal Marker) (AID 2282939); settings: HepG2 Attagene CIS-FACTORIAL M19 internal marker reporter; actives raise or lower the signal
Procedure, shortened: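 Readout: fluorescent reporter-transcript fragments by capillary electrophoresis after RT-PCR. Human HepG2 liver cells carried transfected MRTU constructs reporting endogenous transcription-factor activity; exposure 24 h. Gain or loss of signal fitted relative to DMSO.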

[13] = ATG_ERE_CIS: Attagene CIS-FACTORIAL HepG2 Assay for Estrogen Response Element (ERE) (AID 2282940); settings: HepG2 ERE cis-reporter, Attagene RNA transcript; actives raise or lower the signal
Procedure, shortened: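 Readout: reporter mRNA induction by RT-PCR, FAM-labelled primer extension, HpaI digestion and capillary electrophoresis, 24 h after dosing transfected HepG2 cells. Endogenous transcription factors act on cis-element-regulated reporters. Gain or loss fitted against DMSO.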

[14] = ATG_Ets_CIS: Attagene CIS-FACTORIAL HepG2 Assay for human Erythroblast Transformation Specific (ETS) (AID 2282941); settings: HepG2 ETS cis-reporter transcription, actives raise or lower the signal
Procedure, shortened: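 RT-PCR/capillary electrophoresis fluorescence read-out of reporter mRNA; HepG2 transient multi-reporter transfection; 24 h compound exposure; gain or loss of signal fitted bidirectionally relative to DMSO.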

[15] = target: Hepatocyte nuclear factor 3-beta (Homo sapiens) (UniProt Q9Y261); assay: ATG_FoxA2_CIS: Attagene CIS-FACTORIAL HepG2 Assay for human Forkhead box A2 (FOXA2) (AID 2282942); settings: HepG2 cis-reporter transcription factor activity, 24 h; actives raise or lower the signal
Sequence of Hepatocyte nuclear factor 3-beta (Homo sapiens) (Q9Y261 whole entry, looked up): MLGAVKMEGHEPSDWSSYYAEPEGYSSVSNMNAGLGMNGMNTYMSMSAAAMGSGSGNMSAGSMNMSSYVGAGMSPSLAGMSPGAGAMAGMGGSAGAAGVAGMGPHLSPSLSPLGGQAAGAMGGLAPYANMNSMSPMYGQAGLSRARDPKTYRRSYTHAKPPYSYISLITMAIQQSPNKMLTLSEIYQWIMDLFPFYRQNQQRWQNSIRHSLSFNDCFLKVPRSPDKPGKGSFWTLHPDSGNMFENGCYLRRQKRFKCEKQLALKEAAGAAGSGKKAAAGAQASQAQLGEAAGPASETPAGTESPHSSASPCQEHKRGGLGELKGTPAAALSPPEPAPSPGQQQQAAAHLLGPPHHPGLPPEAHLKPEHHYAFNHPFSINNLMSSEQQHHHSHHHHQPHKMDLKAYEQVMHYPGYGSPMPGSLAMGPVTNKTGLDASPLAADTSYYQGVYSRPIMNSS
Procedure, shortened: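 Measured: reporter mRNA induction or loss in HepG2 transiently carrying multiple cis-regulated reporter units, 24 h after dosing. Quantified by RT-PCR plus capillary electrophoresis, normalised to DMSO.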

[16] = ATG_FoxO_CIS: Attagene CIS-FACTORIAL HepG2 Assay for human Forkhead box O (FoxO) (AID 2282943); settings: HepG2 Attagene cis-reporter, FoxO element, mRNA; actives raise or lower the signal
Procedure, shortened: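 Read-out: fluorescence of 6-FAM-labelled reporter cDNA fragments resolved by capillary electrophoresis. Transiently transfected HepG2 cells were dosed for 24 h; activity fitted in both directions relative to DMSO controls.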

[17] = ATG_GATA_CIS: Attagene CIS-FACTORIAL HepG2 Assay for human GATA Binding Protein (AID 2282944); settings: HepG2 GATA cis-element reporter, Attagene multiplex mRNA; actives raise or lower the signal
Procedure, shortened: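 Read-out: fluorescent reporter mRNA fragments resolved by capillary electrophoresis after RT-PCR. Human liver HepG2 cells carried transiently transfected cis-regulated reporter constructs; chemicals incubated 24 h; gain or loss of signal fitted relative to DMSO.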

[18] = ATG_GLI_CIS: Attagene CIS-FACTORIAL HepG2 Assay for human Zinc Finger Protein GLI1 (AID 2282945); settings: HepG2, Attagene cis-factorial reporter mRNA, GLI element; actives raise or lower the signal
Procedure, shortened: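 Transiently transfected HepG2 cells report endogenous transcription factor activity via cis-element-driven reporter units. After 24 h compound exposure, reporter mRNA was measured by RT-PCR with capillary electrophoresis; bidirectional fitting against DMSO baseline.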

[19] = ATG_DR4_LXR_CIS: Attagene CIS-FACTORIAL HepG2 Assay for human Liver X Receptor (LXR), DR4 submotif (AID 2282929); settings: HepG2 Attagene DR4 cis-reporter, mRNA transcription; actives raise or lower the signal
Procedure, shortened: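 DR4 cis-reporter in HepG2, 24 h exposure. Detection: RT-PCR, 6-FAM labelling, CE fragment analysis. Endpoint fitted bidirectionally, DMSO = baseline.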

[20] = ATG_E_Box_CIS: Attagene CIS-FACTORIAL HepG2 Assay for human Enhancer Box (E-box) (AID 2282936); settings: HepG2 E-box cis-reporter transcription, actives raise or lower the signal
Procedure, shortened: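 Transiently transfected HepG2, endogenous TF-driven reporters, 24 h dosing. Readout: RT-PCR plus capillary electrophoresis of fluorescent reporter fragments. Gain or loss of signal fitted bidirectionally against DMSO baseline.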

Measured: AC50

O=Cc1ccc(CO)o1
not listed: [19] | [20]
inactive: all other assays above

Cc1ccc(C(C)(C)C)cc1
not listed: [4] | [11] | [15]
inactive: all other assays above

CCCCCCCC/C=C\CCCCCCCC(=O)OCCO
active: [1] 50 µM | [2] 69 µM | [5] 50 µM | [8] 59.4 µM
not listed: [19]
inactive: all other assays above

CC1=CC[C@H](C(C)C)C=C1
not listed: [4] | [8]
inactive: all other assays above

CC(C)(C)C(=O)C=Cc1ccc(Cl)cc1
inactive: [1] | [3] | [8] | [9] | [12] | [14] | [16]
active: [2] 26.5 µM | [19] 17.2 µM | [5] 26 µM | [7] 12.3 µM | [20] 165 µM | [10] 148 µM | [11] 30.2 µM | [13] 155 µM

C[Si](C)O[Si](C)(C)O[Si](C)(C)O[Si](C)C
active: [13] 46.2 µM
not listed: [4] | [6] | [17]
inactive: all other assays above

COCc1c(C(C)C)nc(C(C)C)c(/C=C/[C@@H](O)C[C@@H](O)CC(=O)O)c1-c1ccc(F)cc1
not listed: [4] | [5] | [6] | [15]
inactive: all other assays above

Nc1nc2ccccc2[nH]1
active: [4] 28.6 µM | [13] 77.9 µM
not listed: [8] | [15] | [19]
inactive: all other assays above
